According to PubChem BioAssay (NCI):
This is part of a sample that, as a whole, favours compounds with a hit. Of some 79,000 tested, about 15% had one in any assay. A number with no mark means an inactive call. Calls of active or inactive are those of the source. Rule as the data show it: active = growth inhibition above about 70%; inactive = the rest.

Assays:
[1] = NCI Yeast Anticancer Drug Screen. Data for the rad50 strain (AID 155);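 also: 0% = growth of vehicle-only cultures of the same strain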; details: S. cerevisiae rad50 strain growth inhibition, active compounds read high
Outline: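 DNA repair mutant yeast, compound exposure, growth read-out; inhibition is taken relative to vehicle.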

[2] = NCI Yeast Anticancer Drug Screen. Data for the mec2-1 strain (AID 157); details: S. cerevisiae mec2-1 strain, active compounds read high
Outline: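 mec2-1 yeast strain, carrying an alteration in DNA damage repair or cell cycle control, was exposed to compounds; growth inhibition was measured relative to vehicle-treated controls.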

[3] = NCI Yeast Anticancer Drug Screen. Data for the sgs1 mgt1 strain (AID 161);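 also: 0% = growth of cultures given vehicle only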; details: S. cerevisiae sgs1 mgt1 strain, active compounds read high
Outline: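 Compounds are added to genetically altered yeast, and growth is compared with cultures given vehicle alone to give percent inhibition.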

[4] = NCI Yeast Anticancer Drug Screen. Data for the cln2 rad14 strain (AID 165);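 also: 0% = growth equal to vehicle treated cultures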; details: S. cerevisiae cln2 rad14 strain, active compounds read high
Outline: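 Yeast carrying cln2 and rad14 alterations (cell cycle control and DNA damage repair) were exposed to compounds. Growth inhibition was measured against vehicle-treated controls.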

[5] = NCI Yeast Anticancer Drug Screen. Data for the bub3 strain (AID 167); details: S. cerevisiae bub3 mutant strain, active compounds read high
Outline: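 In this screen, a yeast mutant lacking normal mitotic checkpoint function is challenged with compound. Relative growth versus vehicle gives the inhibition value.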

[6] = NCI Yeast Anticancer Drug Screen. Data for the mlh1 rad18 strain (AID 175); details: S. cerevisiae mlh1 rad18 strain growth inhibition, active compounds read high
Outline: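 Growth inhibition of the yeast strain was measured after compound exposure and expressed relative to vehicle-treated controls. The strain carries defined defects in DNA damage repair.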

[7] = at 5.0 µM (retest, dose inferred, filed as 0.5)
[8] = at 50.0 µM (retest, dose inferred, filed as 5.0)

SMILES | growth inhibition [1, 7] | growth inhibition [1, 8] | growth inhibition ([1]; at 50.0 µM) | growth inhibition [2, 7] | growth inhibition [2, 8] | growth inhibition ([2]; at 50.0 µM) | growth inhibition [3, 7] | growth inhibition [3, 8] | growth inhibition ([3]; at 50.0 µM) | growth inhibition [4, 7] | growth inhibition [4, 8] | growth inhibition ([4]; at 50.0 µM) | growth inhibition [5, 7] | growth inhibition [5, 8] | growth inhibition ([5]; at 50.0 µM) | growth inhibition [6, 7] | growth inhibition [6, 8] | growth inhibition ([6]; at 50.0 µM)
NNc1nc(Nc2ccccc2)nc(Nc2ccccc2)n1 | -8% | 93% (active) | 51.9% | -5% | 10% | 42% | -9% | 56% | 45.5% | -9% | 52% | 37.5% | -4% | 44% | 48.5% | -2% | 51% | 41.6%
Cn1c(=S)sc2nc3ccccc3n2c1=S | 49% | 96% (active) | 82.3% (active) | 12% | 97% (active) | 97% (active) | 37% | 98% (active) | 92.2% (active) | 18% | 98% (active) | 90% (active) | 14% | 98% (active) | 87.4% (active) | 54% | 97% (active) | 97.9% (active)
Nc1nc(N)c2nc(Sc3ccc(F)cc3)c(N)nc2n1 | -2% | 37% | 42.7% | -1% | -4% | 39.2% | -1% | 40% | 51.6% | 2% | 24% | 10.3% | -1% | 26% | 40.9% | 0% | 58% | 75.1% (active)
CC1(CCC(=O)O)c2ccc3ccccc3c2Oc2c1ccc1ccccc21 | 79% (active) | 94% (active) | 93.8% (active) | 92% (active) | 94% (active) | 96.2% (active) | 81% (active) | 94% (active) | 96% (active) | 77% (active) | 95% (active) | 94.9% (active) | 51% | 92% (active) | 95.9% (active) | 84% (active) | 92% (active) | 94.8% (active)
CC(=O)Oc1c(Br)ccc2cc(C(Br)Br)c(C(=O)c3ccccc3)nc12 | 55% | 55% | 83.6% (active) | 38% | 38% | 87.5% (active) | 51% | 51% | 87.5% (active) | 30% | 30% | 82.9% (active) | 25% | 25% | 83.9% (active) | 53% | 53% | 81.4% (active)
CC(=O)Oc1ccc(/C=C2\N=C(c3ccccc3)OC2=O)c(OC(C)=O)c1 | 4% | 75% (active) | 15.3% | 1% | 55% | 4.25% | -4% | 36% | 10.8% | 2% | 37% | 25.8% | -2% | 79% (active) | 9.55% | 0% | 77% (active) | 1.05%
S=c1[nH]c2cc(Cl)ccc2s1.[Zn+2] | -2% | 91% (active) | 95.3% (active) | 8% | 96% (active) | 97.8% (active) | 3% | 97% (active) | 93.3% (active) | -2% | 95% (active) | 96.7% (active) | 12% | 92% (active) | 97% (active) | 0% | 96% (active) | 97.5% (active)
Nc1c(-c2ccc(C3=NCCN3)cc2)[nH]c2cc(C3=NCCN3)ccc12 | 2% | 89% (active) | 32.3% | 1% | 89% (active) | -29% | 14% | 92% (active) | 69.9% | 13% | 83% (active) | 49.5% | 22% | 94% (active) | 74.1% (active) | 3% | 90% (active) | -46.2%
CCC1=C(c2ccccc2)C(O)(c2ccccc2)C(CC)C1=O (configuration not stated) | -3% | 99% (active) | 94% (active) | -5% | 99% (active) | 92.5% (active) | -7% | 99% (active) | 97.3% (active) | 5% | 99% (active) | 92.2% (active) | -4% | 99% (active) | 97.7% (active) | -2% | 98% (active) | 97.8% (active)
O=C1C(C(O)(C(F)(F)Cl)C(F)(F)Cl)CCC1C(O)(C(F)(F)Cl)C(F)(F)Cl (configuration not stated) | 92% (active) | 99% (active) | 99.8% (active) | 95% (active) | 100% (active) | 99.5% (active) | 95% (active) | 99% (active) | 99.8% (active) | 94% (active) | 99% (active) | 99.4% (active) | 78% (active) | 99% (active) | 98.1% (active) | 95% (active) | 99% (active) | 99.5% (active)
CCOc1ccccc1NC(=O)/C(Cl)=C(\Cl)C(=O)O | 100% (active) | 99% (active) | 99% (active) | 100% (active) | 100% (active) | 98.3% (active) | 100% (active) | 100% (active) | 95.2% (active) | 100% (active) | 99% (active) | 56.8% | 100% (active) | 100% (active) | 64.4% | 100% (active) | 100% (active) | 76% (active)
C=C(C)C(CC=C(C)C)Cc1c(O)cc(OC)c2c1OC(c1ccc(O)cc1O)C(O)C2=O (configuration not stated) | 29% | 22% | 34.1% | 27% | 28% | 23.4% | -23% | 42% | 55.2% | 19% | 32% | 43.9% | -5% | 38% | 57% | 24% | 23% | 85.3% (active)
O=C1OC(CC(=O)c2ccccc2Cl)C(Cl)=C1Cl (configuration not stated) | 6% | 33% | 38.1% | 7% | 35% | 12.6% | 39% | 52% | 58.9% | 16% | 30% | 46.6% | 1% | 37% | -0.55% | 23% | 62% | 65.7%
O=C(N/N=C/c1ccccn1)c1ccccc1[O-].O=C(N/N=C/c1ccccn1)c1ccccc1[O-].[Co+2] | 5% | 0% | 38.2% | 21% | 0% | 48.1% | 13% | 5% | 42.5% | 14% | 2% | 72.8% (active) | 17% | 2% | 99.2% (active) | 18% | -2% | 66.8%
CC1=C/C(=C\C=C2/N(C)c3c(C)cccc3C2(C)C)C(=O)c2ncccc21 | 28% | 98% (active) | 94.2% (active) | 28% | 99% (active) | 29.7% | 19% | 98% (active) | 70.8% (active) | 9% | 98% (active) | 24.6% | 49% | 98% (active) | 64.6% | 45% | 98% (active) | 63.2%
Nc1nc(N)c2nc(CNc3ccc(C(=O)NC(CCC(=O)O)C(=O)O)cc3)ccc2n1 (configuration not stated) | -2% | -5% | 16.3% | -25% | 11% | 64.2% | 18% | 16% | 0.1% | 9% | 21% | -5.8% | 7% | 3% | -38.9% | -8% | 8% | -20.7%
C[C@H](CCC1=NCCN1)[C@H]1CC[C@H]2[C@@H]3[C@H](O)C[C@@H]4C[C@H](O)CC[C@]4(C)[C@H]3CC[C@]12C | -19% | 99% (active) | 91.5% (active) | -2% | 100% (active) | 93% (active) | 3% | 100% (active) | 91.7% (active) | -6% | 99% (active) | 91% (active) | 0% | 99% (active) | 91.6% (active) | 4% | 99% (active) | 91% (active)
O=C1C=CC(=O)N1c1ccc2c(c1)Cc1cc(Cl)ccc1-2 | -48% | 92% (active) | 13.6% | 8% | 96% (active) | 78.3% (active) | -5% | 93% (active) | 79.2% (active) | -3% | 27% | -72% | 11% | 82% (active) | 72.3% (active) | 26% | 97% (active) | 68.9%
OC(c1cc(-c2ccc(Cl)c(Cl)c2)nc2ccccc12)C1CCCCN1 (configuration not stated) | 95% (active) | 70% (active) | 38.2% | 100% (active) | 12% | 32.8% | 84% (active) | 77% (active) | 9.85% | 99% (active) | 29% | -14.2% | 99% (active) | 61% | 66.3% | 99% (active) | 92% (active) | 88.5% (active)
